Experimental data published in PubChem BioAssay.
Calls of active or inactive are those of the source.

Experiments:
[1] = system: Plasmodium falciparum Sir2 (PF13_0152, Sir2A); test: pfSir2 binders on small-molecule microarrays, primary screen, biochemical, small-molecule microarray, 635 nm fluorescence (AID 1098); conditions: small-molecule microarray binding, fluorescence 635 nm; higher = more signal;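 further: score merges spot fluorescence intensity with its signal-to-noise ratio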
[2] = small-molecule microarray binders of probe aDKK1, primary screen, biochemical, biotinylated probe, 635/667 nm fluorescence (AID 1099); conditions: higher = more signal;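 further: score merges 667nm spot fluorescence with signal to noise across triplicate slides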
[3] = small-molecule microarray binders of probe aCHRDL2, primary screen, biochemical, biotinylated probe, 635/667 nm fluorescence (AID 1100); conditions: higher = more signal
[4] = splicing luciferase reporter signal modulators, primary screen, spliceosome inhibition project, cell-based, HEK293, splice +/- reporter (AID 1101); conditions: luminescence, 24 h, higher = more signal, called active from +8 up or from −8 down;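 further: HEK293 cells carrying a splicing-competent luciferase reporter gene; test concentration not given here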
[5] = molecular target: Fibroblast growth factor 10 (Homo sapiens) (UniProt O15520); test: FGF10 binders on small-molecule microarrays, primary screen, biochemical, small-molecule microarray, 635 nm fluorescence (AID 1102); conditions: FGF10 binding, fluorescence 635 nm, higher = more signal
[6] = system: glycogen synthase kinase-3 (GSK3A per assay name; protocol says GSK3B); test: GSK3 binders on small-molecule microarrays, primary screen, biochemical, small-molecule microarray, 635 nm fluorescence, GSK3A (AID 1103); conditions: small-molecule microarray binding, fluorescence 635 nm; higher = more signal; further: the record names both GSK3A and GSK3B
[7] = molecular target: Epidermal growth factor receptor (Homo sapiens) (UniProt P00533); test: EGFR binders on small-molecule microarrays, primary screen, biochemical, small-molecule microarray, 635 nm fluorescence (AID 1104); conditions: EGFR binding, higher = more signal;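 further: score merges 667 nm emission intensity with spot signal to noise over triplicate slides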
[8] = molecular target: Follistatin-related protein 3 (Homo sapiens) (UniProt O95633); test: FSTL3 binders on small-molecule microarrays, primary screen, biochemical, small-molecule microarray, 635 nm fluorescence (AID 1105); conditions: FSTL3 binding, higher = more signal;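 further: score merges emission near 667 nm and signal to noise per printed spot across three slides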
[9] = molecular target: Dickkopf-related protein 1 (Homo sapiens) (UniProt O94907); test: DKK1 binders on small-molecule microarrays, primary screen, biochemical, small-molecule microarray, 635 nm fluorescence scan (AID 1106); conditions: DKK1 binding, higher = more signal;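 further: score merges emission near 667 nm with signal to noise over three replicate slides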
[10] = system: Inhibin beta A chain (activin A); test: INHBA (activin A) binders on microarrays, primary screen, biochemical, small-molecule microarray, 635 nm fluorescence scan (AID 1107); conditions: small-molecule microarray binding, higher = more signal;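 further: mouse activin A protein probed at 4.33 µg/mL on printed slides; score merges bound-protein fluorescence near 667 nm with spot signal-to-noise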
[11] = system: Human papillomavirus type 1a protein E7 (residues 44-93); test: HPV1a E7 fragment binders on microarrays, primary screen, biochemical, small-molecule microarray, residues 44-93, 635 nm fluorescence (AID 1108); conditions: small-molecule microarray binding, fluorescence 635 nm; higher = more signal;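 further: E7 fragment applied at 1 µg/mL in TBST for 1 h at 4 C; score combines spot fluorescence with its signal to noise ratio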
[12] = modulators of HCV replicon luciferase signal, primary screen, HCV replication inhibitor project, Huh7 cells, luciferase reporter (AID 1109); conditions: 48 h, higher = more signal;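 further: huh7 hepatoma cells harbouring a luciferase neomycin HCV replicon reporter; luciferase luminescence as measure of HCV replicon replication; test concentration not given here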
[13] = molecular target: Left-right determination factor 2 (Homo sapiens) (UniProt O00292); test: LEFTY2 binders on small-molecule microarrays, primary screen, biochemical, small-molecule microarray, 635 nm fluorescence scan (AID 1110); conditions: LEFTY2 binding, higher = more signal
[14] = molecular target: Calmodulin-1 (Homo sapiens) (UniProt P0DP23); test: CALM1 binders on microarrays, EGTA buffer, profiling panel, biochemical, small-molecule microarray, Cy5-labelled CALM1 (AID 1111); conditions: Cy5-CALM1 binding fluorescence, higher = more signal;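 further: labelled calmodulin applied in Tris saline Tween buffer holding calcium plus EGTA and DTT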
[15] = molecular target: Calmodulin-1 (Homo sapiens) (UniProt P0DP23); test: calcium-bound CALM1 binders on microarrays, profiling panel, artefact control for SMM control-protein annotation, biochemical, small-molecule microarray, Cy5-labelled CALM1, plus calcium (AID 1112); conditions: Cy5-CALM1 binding fluorescence, higher = more signal;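 further: score merges spot fluorescence with signal to noise from triplicate slides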
[16] = small-molecule microarray binders of probe aWnt5a, primary screen, biochemical, biotinylated probe, 635/667 nm fluorescence (AID 1113); conditions: higher = more signal;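 further: score merges 667 nm fluorescence intensity with signal-to-noise per printed feature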
[17] = small-molecule microarray binders of probe aShh, primary screen, biochemical, biotinylated probe, 635/667 nm fluorescence (AID 1114); conditions: higher = more signal;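 further: probe is biotin-labelled aShh protein from a stem cell growth factor screen; measures binding of labelled protein to compounds printed on the slide; score merges feature fluorescence at 667 nm with signal-to-noise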
[18] = small-molecule microarray binders of probe aNog, primary screen, biochemical, biotinylated probe, 635/667 nm fluorescence (AID 1115); conditions: higher = more signal;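 further: probe is biotinylated aNog protein used at 0.15 µg/mL for 1 h at 4 C; z-score combines 667 nm fluorescence of each spot with its signal to noise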
[19] = molecular target: Torsin-1A-interacting protein 1 (Homo sapiens) (UniProt Q5JTV8); test: LAP1 binders from COS7 cell lysate, primary screen, small-molecule microarray, 635/667 nm fluorescence (AID 1116); conditions: COS7-hLAP1 lysate binding, 635 nm fluorescence, higher = more signal
[20] = molecular target: Alpha-bungarotoxin (Bungarus multicinctus) (UniProt P60615); test: alpha-bungarotoxin binders on microarray, profiling panel, artefact control for SMM control protein annotation, biochemical, small-molecule microarray, Alexa647 label, 635/667 nm fluorescence (AID 1117); conditions: alpha-BTX-A647 binding fluorescence, higher = more signal
Sequence of Alpha-bungarotoxin (Bungarus multicinctus) (P60615 whole entry, looked up): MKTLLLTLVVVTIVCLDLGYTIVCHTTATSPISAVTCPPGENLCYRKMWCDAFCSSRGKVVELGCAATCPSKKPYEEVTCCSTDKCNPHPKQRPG

Sequence of Left-right determination factor 2 (Homo sapiens) (O00292 whole entry, looked up): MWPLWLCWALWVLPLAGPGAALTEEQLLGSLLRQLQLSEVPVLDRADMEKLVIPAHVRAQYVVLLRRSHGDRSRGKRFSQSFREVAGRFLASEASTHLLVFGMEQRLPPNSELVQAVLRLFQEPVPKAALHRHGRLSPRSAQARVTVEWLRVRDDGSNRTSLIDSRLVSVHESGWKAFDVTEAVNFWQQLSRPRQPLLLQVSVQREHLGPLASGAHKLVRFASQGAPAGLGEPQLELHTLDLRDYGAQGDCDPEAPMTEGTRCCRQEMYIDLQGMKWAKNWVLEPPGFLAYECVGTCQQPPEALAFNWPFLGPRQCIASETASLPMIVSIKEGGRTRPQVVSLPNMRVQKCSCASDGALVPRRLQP
Sequence of Follistatin-related protein 3 (Homo sapiens) (O95633 whole entry, looked up): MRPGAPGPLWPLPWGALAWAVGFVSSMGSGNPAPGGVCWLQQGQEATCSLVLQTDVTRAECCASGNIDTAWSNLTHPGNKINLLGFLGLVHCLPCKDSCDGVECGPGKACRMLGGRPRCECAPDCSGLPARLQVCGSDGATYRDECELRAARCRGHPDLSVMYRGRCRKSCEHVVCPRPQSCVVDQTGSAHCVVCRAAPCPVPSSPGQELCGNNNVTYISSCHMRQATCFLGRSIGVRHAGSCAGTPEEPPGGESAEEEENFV
Sequence of Torsin-1A-interacting protein 1 (Homo sapiens) (Q5JTV8 whole entry, looked up): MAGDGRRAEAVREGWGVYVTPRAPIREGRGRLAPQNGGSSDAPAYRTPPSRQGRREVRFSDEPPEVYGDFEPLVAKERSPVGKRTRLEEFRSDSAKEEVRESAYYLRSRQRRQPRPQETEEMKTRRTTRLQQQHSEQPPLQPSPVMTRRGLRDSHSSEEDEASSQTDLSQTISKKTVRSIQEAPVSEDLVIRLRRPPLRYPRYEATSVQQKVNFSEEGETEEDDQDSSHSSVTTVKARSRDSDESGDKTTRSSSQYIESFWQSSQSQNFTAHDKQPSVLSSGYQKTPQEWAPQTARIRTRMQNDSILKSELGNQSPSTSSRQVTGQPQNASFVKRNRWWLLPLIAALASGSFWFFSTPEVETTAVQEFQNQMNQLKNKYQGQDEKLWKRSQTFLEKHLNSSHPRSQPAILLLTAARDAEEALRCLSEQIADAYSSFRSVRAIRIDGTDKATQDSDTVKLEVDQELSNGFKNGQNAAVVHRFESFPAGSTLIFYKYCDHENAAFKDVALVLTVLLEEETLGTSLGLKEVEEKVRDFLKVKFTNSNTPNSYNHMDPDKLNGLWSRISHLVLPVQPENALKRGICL
Sequence of Fibroblast growth factor 10 (Homo sapiens) (O15520 whole entry, looked up): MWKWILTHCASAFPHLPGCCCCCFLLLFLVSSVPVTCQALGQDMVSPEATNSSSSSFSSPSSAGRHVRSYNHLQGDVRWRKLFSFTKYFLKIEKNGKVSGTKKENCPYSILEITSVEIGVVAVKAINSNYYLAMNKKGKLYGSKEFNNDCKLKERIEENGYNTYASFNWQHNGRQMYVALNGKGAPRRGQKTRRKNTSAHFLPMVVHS
Sequence of Dickkopf-related protein 1 (Homo sapiens) (O94907 whole entry, looked up): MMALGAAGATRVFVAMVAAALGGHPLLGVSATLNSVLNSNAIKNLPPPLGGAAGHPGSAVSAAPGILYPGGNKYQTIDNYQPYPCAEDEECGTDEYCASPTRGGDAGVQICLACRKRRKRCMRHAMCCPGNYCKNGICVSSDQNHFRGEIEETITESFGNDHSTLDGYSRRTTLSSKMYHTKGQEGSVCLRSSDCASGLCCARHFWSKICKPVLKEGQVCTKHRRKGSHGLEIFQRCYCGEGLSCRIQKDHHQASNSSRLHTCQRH
Sequence of Epidermal growth factor receptor (Homo sapiens) (P00533 whole entry, looked up): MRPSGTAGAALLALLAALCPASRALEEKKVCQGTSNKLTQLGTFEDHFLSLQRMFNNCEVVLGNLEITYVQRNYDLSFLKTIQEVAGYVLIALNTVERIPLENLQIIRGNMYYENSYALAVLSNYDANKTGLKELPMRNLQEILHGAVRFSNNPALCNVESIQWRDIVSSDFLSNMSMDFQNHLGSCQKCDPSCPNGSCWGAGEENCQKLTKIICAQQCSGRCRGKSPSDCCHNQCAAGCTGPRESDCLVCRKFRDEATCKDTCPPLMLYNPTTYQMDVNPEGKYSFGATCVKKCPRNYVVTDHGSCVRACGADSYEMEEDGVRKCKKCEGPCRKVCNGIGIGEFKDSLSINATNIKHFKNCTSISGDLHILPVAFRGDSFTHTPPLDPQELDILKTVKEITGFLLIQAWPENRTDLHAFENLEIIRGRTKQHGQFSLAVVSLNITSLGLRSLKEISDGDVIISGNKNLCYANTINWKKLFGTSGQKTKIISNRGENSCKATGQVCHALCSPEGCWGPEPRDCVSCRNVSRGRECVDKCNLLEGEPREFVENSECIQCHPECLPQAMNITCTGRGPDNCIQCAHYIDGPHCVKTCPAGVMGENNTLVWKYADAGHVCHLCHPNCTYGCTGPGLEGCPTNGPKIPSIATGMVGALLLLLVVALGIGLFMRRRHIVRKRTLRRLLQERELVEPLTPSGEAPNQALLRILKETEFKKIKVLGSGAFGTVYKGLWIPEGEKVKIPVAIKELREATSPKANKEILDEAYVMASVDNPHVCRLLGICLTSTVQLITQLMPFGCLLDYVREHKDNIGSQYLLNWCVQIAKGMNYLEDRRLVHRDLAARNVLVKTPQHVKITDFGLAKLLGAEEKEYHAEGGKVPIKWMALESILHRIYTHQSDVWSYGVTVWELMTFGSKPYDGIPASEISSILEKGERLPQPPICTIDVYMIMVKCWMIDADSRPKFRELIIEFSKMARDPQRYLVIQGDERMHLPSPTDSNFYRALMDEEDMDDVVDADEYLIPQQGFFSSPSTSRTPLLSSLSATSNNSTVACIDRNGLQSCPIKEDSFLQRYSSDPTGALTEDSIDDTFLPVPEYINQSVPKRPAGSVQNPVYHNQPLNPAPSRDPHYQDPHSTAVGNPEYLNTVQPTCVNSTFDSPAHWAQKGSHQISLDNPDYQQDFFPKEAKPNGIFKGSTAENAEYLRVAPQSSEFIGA

Row | Structure (SMILES) | composite z-score [1] | composite z-score [2] | composite z-score [3] | z-score [4] | composite z-score [5] | composite z-score [6] | composite z-score [7] | composite z-score [8] | composite z-score [9] | composite z-score [10] | composite z-score [11] | z-score [12] | composite z-score [13] | composite z-score [14] | composite z-score [15] | composite z-score [16] | composite z-score [17] | composite z-score [18] | composite z-score [19] | composite z-score [20]
1 | COC(=O)[C@@]1(Cc2ccccc2)[C@H]2c3cc(C(=O)N4CCCC4)n(Cc4ccc(O)c(OC)c4)c3C[C@H]2CN1C(=O)c1ccccc1 | 0.117 | 0.611 | 1.08 | -2.95 (inactive) | 0.253 | 0.632 | -0.527 | 0.202 | -0.817 | 0.939 | 1.35 | -1.7 | -0.943 | 0.556 | 0.0466 | 0.288 | 1.14 | 1.11 | 0.53 | -0.142
2 | CC(C)CN1C(=O)[C@@]2(c3ccc([N+](=O)[O-])cc3)CC(=O)N(C3CCCCC3)[C@@H]2c2ccc(CO)cc21 | 0.103 | -0.0495 | 0.867 | 0.256 (inactive) | -0.935 | -1.27 | -1.31 | -1.21 | -1.38 | 0.294 | -1.25 | -0.707 | -1.69 | -0.311 | -0.0449 | -0.208 | -0.33 | -0.181 | -0.803 | 0.547
3 | O=C(CS)NCCCCCNC(=O)[C@H]1C[C@H]2C(=O)NCC(=O)N2[C@H]1c1cccc(OCCO)c1 | 1.59 | -0.248 | 0.504 | -0.957 (inactive) | -0.0137 | -1.11 | -0.538 | 0.101 | 0.129 | -0.462 | -1.02 | 1.34 | -0.356 | -0.213 | 0.787 | -0.152 | 0.294 | -0.311 | -0.631 | 0.854
4 | COc1ccc([Si](C)(C)[C@H]2[C@H](CCO)O[C@@]3(C(=O)N(Cc4ccccc4)c4ccc(N5CCCCC5=O)cc43)[C@@H]2C)cc1 | 1.06 | -0.0725 | 0.104 | -2.11 (inactive) | 0.884 | 0.737 | 0.199 | 0.579 | -0.0075 | 0.301 | 0.668 | -5.03 | -0.161 | 0.674 | 0.167 | -0.0685 | -0.156 | -0.135 | 0.652 | 0.883
5 | COc1ccc([C@H]2C[C@H]3C(Br)=C[C@@]2(CO)C(=O)[C@]32CO2)cc1 | -0.194 | -0.118 | 0.565 | -0.206 (inactive) | -0.0884 | -0.516 | 0.197 | -0.387 | -0.198 | 1.32 | -0.368 | -2.02 | 0.122 | -0.282 | -0.38 | 0.0286 | -0.262 | -0.0827 | 0.291 | 0.0471
6 | Cc1ccc(S[C@]2(C(=O)O)CC(=O)N(C(C)C)[C@@H]2c2ccc(CO)cc2)cc1 | 0.161 | -0.11 | 0.34 | -0.448 (inactive) | 0.224 | -0.207 | -0.468 | 0.147 | 0.0142 | 0.754 | 0.253 | -0.625 | -0.193 | -0.0058 | -0.529 | -0.12 | 0.216 | -0.294 | 1.42 | 0.644
7 | O=C1OCC=C[C@H]2OC34C=CCN(CCN5CCOCC5)C(=O)[C@H]3N(CCO)C(=O)[C@@H]4[C@@H]12 (stereo not given in full) | 1.47 | -0.0283 | -0.224 | 0.308 (inactive) | -0.787 | 0.0559 | -0.14 | 0.241 | -0.0563 | 0.0758 | 0.259 | 0.289 | -0.0919 | -0.571 | -0.932 | -0.223 | -0.321 | -0.384 | 0.0486 | -0.283
8 | COCCOC(=O)N1C(=O)[C@@]2(c3cc(C#CCCO)ccc31)[C@H](c1ccc(OCCO)cc1)N1[C@H](c3ccccc3)[C@H](c3ccccc3)OC(=O)[C@H]1[C@@H]2C(N)=O | 0.923 | 0.0909 | -0.0603 | -1.59 (inactive) | 0.874 | 1.3 | 0.587 | 0.829 | 0.441 | 0.257 | 1.44 | -1.13 | 0.606 | 0.852 | 0.278 | 0.0136 | 0.171 | 0.226 | 0.918 | 0.338
9 | COC(=O)c1c(CC[C@@H](CO)NC(=O)N[C@H](Cc2ccccc2)Cn2cc(-c3ccccn3)nn2)oc(C(C)=O)c1C(=O)OC | 1.48 | -0.123 | -0.379 | 1.01 (inactive) | 0.384 | 0.17 | -0.371 | -0.15 | -0.328 | -0.285 | 0.538 | -0.563 | -0.0385 | 0.475 | -0.556 | -0.124 | -0.304 | -0.158 | 1.79 | 1.08
10 | COC(=O)[C@@]1(Cc2ccccc2)[C@H]2c3cc(C(=O)N(C)C)n(Cc4ccc(OC)c(OC)c4)c3C[C@H]2CN1C(=O)c1ccccc1 | 0.0313 | 0.905 | 0.94 | -4.08 (inactive) | 1.44 | 0.454 | 0.568 | 0.609 | -0.833 | 0.67 | 1.46 | -2.35 | -0.394 | 1.71 | 0.873 | 0.229 | 0.187 | 2.35 | 1.1 | 1.07
11 | CN1C(=O)C2C=CC(C(O)c3ccccc3)N(N3CCCCC3)C2C1=O (stereo not given) | 1.75 | 0.159 | 0.846 | 0.651 (inactive) | 1.26 | 0.83 | -0.0247 | 0.494 | 0.0514 | 0.932 | 0.876 | -0.379 | -0.203 | 0.0777 | -0.102 | 0.28 | 0.108 | -0.52 | 0.411 | 0.464
